Measured values taken from PubChem BioAssay AID1159580 (chemical genetic matrix, 2015).
Hit rate of the full screen: of about 5,500 compounds, about 2,000 (36%) were called active. Not shown: some 18% with an inconclusive outcome. Cut-off read from the data, not from the text of the source: active = normalized growth mostly below about 0.91 (no sharp cut-off); inconclusive = no clear call, values can overlap the other calls; inactive = mostly above about 0.92. The list shows a part of the results.

Assay: chemical genetic growth profiling, strain panel (AID 1159580);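 note: tested at 20 µM; growth read once vehicle control cultures reached saturation at 30 °C; 1 = growth at the plate median or of vehicle wells; lower values mean less growth of the strain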
Conditions: S. cerevisiae deletion strains, growth OD

Measured: normalized growth

Cc1cc(C)c2cc(C(=O)NCCNc3ccc(C(F)(F)F)cn3)[nH]c2c1
inactive: locus YAR019C, strain CDC15, stronger effect = lower value 0.983 | locus YBL105C, strain PKC1, stronger effect = lower value 0.971 | locus YBR135W, strain CKS1, stronger effect = lower value 0.983 | locus YBR136W, strain MEC1, stronger effect = lower value 0.981 | locus YBR160W, strain CDC28, stronger effect = lower value 0.97 | locus YDL017W, strain CDC7, stronger effect = lower value 0.98 | locus YDL028C, strain MPS1, stronger effect = lower value 0.98 | locus YDL101C, strain DUN1, stronger effect = lower value 0.936 | locus YDL108W, strain KIN28, stronger effect = lower value 0.972 | locus YDL132W, strain cdc53, stronger effect = lower value 0.992 | locus YDR052C, strain DBF4, stronger effect = lower value 0.983 | locus YDR054C, strain cdc34, stronger effect = lower value 0.968 | locus YDR226W, strain ADK1, stronger effect = lower value 0.983 | locus YFL009W, strain cdc4, stronger effect = lower value 0.991 | locus YFL029C, strain CAK1, stronger effect = lower value 0.985 | locus YFR003C, strain YPI1, stronger effect = lower value 0.976 | locus YFR028C, strain CDC14, stronger effect = lower value 0.976 | locus YIL147C, strain SLN1, stronger effect = lower value 0.984 | locus YJL128C, strain PBS2, stronger effect = lower value 0.961 | locus YJR016C, strain ILV3, stronger effect = lower value 0.985 | locus YKL193C, strain SDS22, stronger effect = lower value 0.989 | locus YMR001C, strain CDC5, stronger effect = lower value 0.986 | locus YMR277W, strain FCP1, stronger effect = lower value 0.992 | locus YNL006W, strain LST8, stronger effect = lower value 0.986 | locus YNL161W, strain CBK1, stronger effect = lower value 0.986 | locus YNL207W, strain RIO2, stronger effect = lower value 0.955 | locus YNL222W, strain SSU72, stronger effect = lower value 0.974 | locus YNL307C, strain MCK1 (second series), stronger effect = lower value 0.644 | locus YOL078W, strain AVO1, stronger effect = lower value 0.985 | locus YOR329C, strain SCD5, stronger effect = lower value 0.984 | locus YPL209C, strain IPL1, stronger effect = lower value 0.976 | locus YPR025C, strain CCL1, stronger effect = lower value 0.98 | locus YPR106W, strain ISR1, stronger effect = lower value 1 | locus YPR111W, strain DBF20, stronger effect = lower value 0.944 | strain NNK1, stronger effect = lower value 0.94 | strain TSCII, stronger effect = lower value 0.985
active: locus YDL214C, strain PRR2, stronger effect = lower value 0.468 | locus YDR477W, strain SNF1, stronger effect = lower value 0.457 | locus YER123W, strain YCK3, stronger effect = lower value 0.381 | locus YER133W, strain GLC7, stronger effect = lower value 0.487 | locus YFR019W, strain FAB1, stronger effect = lower value 0.322 | locus YGR040W, strain KSS1, stronger effect = lower value 0.501 | locus YGR052W, strain FMP48, stronger effect = lower value 0.249 | locus YGR092W, strain DBF2, stronger effect = lower value 0.225 | locus YHR030C, strain SLT2, stronger effect = lower value 0.0941 | locus YHR079C, strain IRE1, stronger effect = lower value 0.11 | locus YHR082C, strain KSP1, stronger effect = lower value 0.125 | locus YHR205W, strain SCH9, stronger effect = lower value 0.457 | locus YJL095W, strain BCK1, stronger effect = lower value 0.102 | locus YJL157C, strain FAR1, stronger effect = lower value 0.501 | locus YJR066W, strain TOR1 (second series), stronger effect = lower value 0.212 | locus YJR066W, strain TOR1, stronger effect = lower value 0.121 | locus YKL048C, strain ELM1, stronger effect = lower value 0.511 | locus YKL067W, strain YNK1, stronger effect = lower value 0.567 | locus YKL203C, strain TOR2, stronger effect = lower value 0.233 | locus YLR113W, strain HOG1, stronger effect = lower value 0.137 | locus YLR133W, strain CKI1, stronger effect = lower value 0.446 | locus YLR403W, strain SFP1, stronger effect = lower value 0.557 | locus YML070W, strain DAK1, stronger effect = lower value 0.365 | locus YMR205C, strain PFK2 (second series), stronger effect = lower value 0.551 | locus YNL020C, strain ARK1, stronger effect = lower value 0.415 | locus YNL183C, strain NPR1, stronger effect = lower value 0.169 | locus YOL136C, strain PFK27, stronger effect = lower value 0.398 | locus YOR061W, strain CKA2, stronger effect = lower value 0.59 | locus YOR119C, strain RIO1, stronger effect = lower value 0.341 | locus YOR231W, strain MKK1, stronger effect = lower value 0.129 | locus YPL031C, strain PHO85, stronger effect = lower value 0.276 | locus YPL153C, strain RAD53, stronger effect = lower value 0.184 | locus YPL204W, strain HRR25, stronger effect = lower value 0.268 | locus YPL256C, strain CLN2, stronger effect = lower value 0.137
